# Bioassay records as filed in PubChem.
# Shown are actives, neighbours in structure and some others; about 1.7% of the full set was active somewhere.
# GLP1R inv ag: inverse agonists of human GLP-1 receptor. Potency, µM (highest dose often 38.3 µM), most hits filed as inhibitors. P43220. 410,000 compounds, 1.6% hits. HEK293 GLP-1R CRE-luciferase, luminescence, 24 h; GLP-1R form is constitutively active; note: nearly all actives have a fitted effect of over 55% in size
# Target sequence (P43220 whole entry, looked up): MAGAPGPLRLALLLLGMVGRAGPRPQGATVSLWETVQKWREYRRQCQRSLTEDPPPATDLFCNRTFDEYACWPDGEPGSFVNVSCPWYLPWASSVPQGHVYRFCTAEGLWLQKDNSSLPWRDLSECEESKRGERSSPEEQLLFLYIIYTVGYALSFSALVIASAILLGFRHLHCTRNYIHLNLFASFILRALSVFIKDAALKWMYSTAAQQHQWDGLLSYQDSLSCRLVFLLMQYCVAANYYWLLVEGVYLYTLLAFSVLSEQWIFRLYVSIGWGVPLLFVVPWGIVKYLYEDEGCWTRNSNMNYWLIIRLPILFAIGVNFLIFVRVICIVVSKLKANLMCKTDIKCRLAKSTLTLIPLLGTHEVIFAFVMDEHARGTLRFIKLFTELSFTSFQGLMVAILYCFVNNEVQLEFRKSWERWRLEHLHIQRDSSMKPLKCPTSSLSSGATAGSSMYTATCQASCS
#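 Inverse agonism was detected as reduced cAMP-driven luciferase luminescence after 24 h compound treatment. The cells were HEK293 clones expressing constitutively active human GLP-1R with the reporter. Reporter-only and GPR119 cell lines served as counterscreen controls.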
# GLP1R cytotox: cytotoxicity counter-screen for GLP-1 receptor inverse agonists; HEK293 cAMP-luciferase reporter cells, luminescence, 24 h; Potency, µM (doses to about 38.3 µM), most hits filed as inhibitors; 410,000 compounds, 0.13% hits;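 note: loss of luciferase light is scored as toxicity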
#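 Step one: seed cells (200 cells/uL, DMEM with 10% Nu serum, 1% pen-strep). Step two: 12-hour incubation at 37 deg C. Step three: pin 23 nL compound, incubate 24 hr. Step four: add luciferase reagent, read luminescence 12 min later.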
# GLP-1R agonist: GLP-1 receptor (human) agonism. HEK293 GLP-1R CRE-luciferase, luminescence, 4-6 h; cells express a hypersensitive GLP-1R form. 380,000 compounds, 0.007% hits. Potency, µM (top dose mostly 45.6 µM), usual class: activators. P43220
# PTHR1 agonist: PTHR1 (human) receptor agonism. Q03431. HEK293 GP2 PTHR1 cells, GloSensor cAMP luminescence, 1 h. Potency, µM (highest dose often 115 µM), usual class: activators. 410,000 compounds, 0.075% hits; note: nearly all actives have a fitted effect of over 55% in size
#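 HEK-293-derived GP2 cells expressing PTHR1 and a GloSensor cAMP reporter, 3,000/well, plated overnight, given luciferin plus IBMX (each 0.5 mM as added) for 1 h at 37 °C, then compound for 1 h at 37 °C. Luminescence was read after 15 min at room temperature.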
# A number is an active result; – = inactive; ? = inconclusive; · = no result shown. Calls come from the whole dose curve; as a rule, active = well fitted curve in the direction sought with a large enough effect; inconclusive = small, poorly fitted or top-dose-only effect, or another doubt; inactive = no such curve, though single readings can be large; an effect the other way counts as inactive or inconclusive.
SMILES,GLP1R inv ag,GLP1R cytotox,GLP-1R agonist,PTHR1 agonist
Cc1nn(-c2ccccc2)c2c1N(CCCC(=O)NC(C)c1ccccc1)C(=O)CS2 (stereo not given),?,–,·,–
CCn1nnc2cc(C(=O)Nc3cccc(C)c3C)ccc21,–,–,·,–
CCOC(=O)c1cnc2ccc(OCC)cc2c1N1CCN(c2ccccc2F)CC1,?,–,·,–
COC(=O)C=CC(=NNc1ccccc1)c1ccccc1,7.9µM,–,?,–
CCc1ccc(-c2cc(C)no2)cc1S(=O)(=O)N1CCN(c2ccccc2OC)CC1,4.47µM,–,–,–
CC(C)CC(=O)NC(c1ccccc1Cl)c1c(O)ccc2ccccc12 (stereo not given),8.9µM,–,–,–
Cc1ccc(Cn2c(CNC(=O)CCc3ccccc3)nc3cccnc32)cc1,–,–,·,–
Cc1ccc(Cl)cc1N1CCN(C(=O)c2ccc(CS(=O)Cc3ccc(Cl)cc3)o2)CC1 (stereo not given),8.9µM,–,–,–
CCc1ccc(/C=C2\SC(=S)N(CCCC(=O)N3CCN(C)CC3)C2=O)cc1,10µM,?,–,–
Cc1c(C(=O)NNc2c(Cl)cccc2Cl)n(C)oc1=O,3.5µM,–,–,–
CCN1CCSc2ccc(C(=O)NCc3ccccc3Br)cc21,10µM,–,–,–
O=C1[C@H]2[C@@H](c3ccc(F)cc3)N3C(=O)N(c4cccc(Br)c4)C(=O)[C@@]3(Cc3ccccc3)[C@H]2C(=O)N1C1CCCCC1,2.8µM,–,–,–
O=C(c1ccccc1)N(Cc1ccccc1)Cc1ccccc1,?,–,–,–
O=C(c1cc(Cl)nc2ccccc12)N1CCN(S(=O)(=O)c2cccc(C(F)(F)F)c2)CC1,11µM,–,–,–
CCN1CCN(C(=O)N[C@H](C(=O)N[C@@H]2C(=O)N3[C@@H](C(=O)O)C(C)(C)S[C@@H]23)c2ccccc2)C(=O)C1=O,·,·,–,·
CCCc1ccc(C(=O)NNc2cc(Cl)ccc2Cl)cc1,1.3µM,–,–,–
N#CNC(=Nc1ccccc1)SCc1ccc(C(=O)O)cc1,–,–,–,–
CC(=O)O[C@]1(C(=O)CO)[C@@H](C)C[C@H]2[C@@H]3CCC4=CC(=O)C=C[C@]4(C)[C@@]3(F)[C@@H](O)C[C@]21C,·,·,–,·
c1ccc(CCNc2ncnc3scc(C4COc5ccccc5O4)c23)cc1 (stereo not given),7.94µM,?,–,?
COC(=O)NCC(c1ccco1)N1CCN(c2ccc(F)cc2)CC1 (stereo not given),–,–,–,–
COC(=O)Cc1c(C)nc2nc(NCc3ccc(Br)cc3)[nH]n2c1=O,–,–,·,–
CCc1ccc(NC(=O)Cn2c(=O)n(-c3cc(C)cc(C)c3)c(=O)c3oc4ccccc4c32)cc1,–,–,·,?
COc1ccc(Cn2ccc3nc(C)c(C(=O)N4CCN(c5ccc(OC)cc5)CC4)cc3c2=O)cc1,–,–,·,–
O=C1C2C3C=CC(C3)C2C(=O)N1c1ccc(N2CCN(c3ccccn3)CC2)c([N+](=O)[O-])c1 (stereo not given),2.8µM,–,–,–
O=C(CSc1nnc(-c2cccs2)o1)Nc1cccc(C(F)(F)F)c1,–,–,·,–
SMILES,GLP1R inv ag,GLP1R cytotox,GLP-1R agonist,PTHR1 agonist
CC(C)/C=N/Nc1nc(-c2ccc(Br)cc2)cs1,5.6µM,–,–,–
COc1ccc(Cl)cc1NC(=O)CN(C)C(=O)c1sc2ccccc2c1Cl,5.6µM,–,–,–
CCCCCOc1ccc(NC(=O)Cn2c(-c3nonc3N)nc3ccccc32)cc1,–,–,·,–
CCOC(=O)CC(NC(=O)CCc1c(C)nc2c(c1C)c(=O)n(C)c(=O)n2C)c1ccc(OCC)c(OC)c1 (stereo not given),–,–,–,–
CCOc1ccc(C(=O)NC(=S)Nc2ccccc2N2CCCCC2)cc1[N+](=O)[O-],?,?,–,–
O=C(Nc1ccccc1Cc1ccccc1)c1oc2ccccc2c1COc1ccccc1,4.47µM,–,–,–
CCOC(=O)C1=C(CN2CCN(c3ccccc3OC)CC2)NC(=O)NC1c1ccccc1 (stereo not given),–,–,–,–
O=C(Nc1ccc2c(c1)OCO2)c1cc(C2CCCCN2C(=O)c2ccc3c(c2)CCO3)on1 (stereo not given),10µM,–,–,–
CC(C)(C)c1nnc(NS(=O)(=O)c2ccccc2)s1,·,·,–,·
CCC(=O)c1ccc(N2CCN(C(=O)c3ccccc3F)CC2)c(F)c1,–,–,–,–
CC(C)CC(N)c1csc(NC(=O)Nc2ccccc2C(C)C)n1 (stereo not given),10µM,?,–,–
CCOC(=O)c1cnc2ccc(OCC)cc2c1N1CCN(c2ccccc2)CC1,8.9µM,–,–,–
COc1ccc(Cl)cc1NC(=O)CN(C)C(C)C(=O)NC(=O)NC1CCCCC1 (stereo not given),3.2µM,?,–,–
CCCOc1ccc(NC(=O)CC2C(=O)N(c3ccc(Cl)cc3)C(=O)N2CCc2ccncc2)cc1 (stereo not given),?,–,·,–
O=C(N[C@@H](Cc1ccccc1)C(=O)N1CCC2(CC1)NCCc1[nH]cnc12)c1cccc(Br)c1,10µM,–,–,–
CN(C1CCCCC1)S(=O)(=O)c1ccc(NC(=O)c2ccc(Br)o2)cc1,7.1µM,–,–,–
CC1=Nc2cc(C(=O)NCCc3ccccc3)ccc2Sc2c(C)ccc(C)c21,?,?,–,–
O=c1[nH]c(/C=C\c2ccc(O)c(O)c2)nc(O)c1[N+](=O)[O-],–,11µM,–,–
CCOc1ccc(S(=O)(=O)Nc2ccc(-c3ccc(N4CCCC4)nn3)cc2)cc1,–,–,·,–
Cc1ccc(C)c2[nH]c(=O)c(C(c3nnnn3Cc3ccco3)N3CCc4ccccc4C3)cc12 (stereo not given),10µM,–,–,–
O=C(O)c1[nH]n(-c2ccc(S(=O)(=O)O)cc2)c(=O)c1N=Nc1ccc(S(=O)(=O)O)cc1,·,·,–,·
O=C(CCC(=O)c1ccc(F)cc1)Nc1cccc(S(=O)(=O)Nc2cccc(Cl)c2)c1,10µM,–,–,–
Cc1ccccc1OCC(=O)Nc1ccc2c(c1)Cc1ccccc1-2,–,–,–,–
Cc1cc(S(=O)(=O)Nc2ccc(-c3ccc(N4CCCCC4)nn3)cc2)c(C)cc1Cl,7.1µM,–,·,–
CC(C)CCn1c(-c2nonc2N)nc2ccccc21,2.2µM,–,–,–
SMILES,GLP1R inv ag,GLP1R cytotox,GLP-1R agonist,PTHR1 agonist
CC1(C)CCC[C@]2(C)C(CS(=O)c3ccccc3)=C(C=O)CC[C@@H]12 (stereo not given in full),2.82µM,–,–,–
COc1ccc(CC(=O)NCc2nn(-c3ccccc3)nc2C)cc1OC,–,–,–,–
CN(C)CCCN(C(=O)C1=COCCO1)c1nc2ccc(Br)cc2s1,2µM,?,–,–
Cc1cc(C(=O)NCc2cccc(Br)c2)c2c(C)nn(-c3ccccc3)c2n1,–,–,·,–
CC(=O)C1=C(c2ccc(Br)cc2)N(C(C)=O)n2c(nnc2C2CCCCC2)S1,–,–,·,–
COc1cc(/C=C/C(=O)c2ccc3c(c2)OCO3)cc(Cl)c1O,11.2µM,–,–,–
O=C(CSc1nc2c([nH]c3ccccc32)c(=O)n1-c1ccccc1F)Nc1cccc(C(F)(F)F)c1,11.2µM,–,–,–
